HEK cytotox: Cytotoxic Profiling in HEK 293 Cell Line of Diverse Libraries Using Quantitative High-Throughput Screening; HEK 293 viability, ATP luminescence (CellTiter-Glo), 48-72 h; Potency, µM (top dose mostly 115 µM), inactives show at the highest dose activity change, negative = cytotoxicity, most hits filed as inhibitors; hit rate 6.6% among 94,000; active means well fitted curve in the direction sought with a large enough effect; inconclusive means small, poorly fitted or top-dose-only effect, or another doubt; inactive means no such curve, though single readings can be large; an effect the other way counts as inactive or inconclusive; further: on the % scale 0 is the no-effect control and ±100 the full control effect; nearly all actives have a fitted effect of over 60% in size
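Read-out: CellTiter-Glo ATP luminescence. Cells: HEK 293, 250 cells/well. Exposure: 48 or 72 hr, 37 degree Celsius.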
FLuc inh: Firefly luciferase inhibition profiling of diverse chemical library using quantitative high-throughput screening | Luciferin 4-monooxygenase (Photinus pyralis), P08659 | Potency, µM (highest dose often 115 µM), hits mostly inhibitors | AID 1347043, 2019 | hit rate 2.5% among 76,000 | purified P. pyralis luciferase, luminescence, biochemical; active means well fitted curve in the direction sought with a large enough effect; inconclusive means small, poorly fitted or top-dose-only effect, or another doubt; inactive means no such curve, though single readings can be large; an effect the other way counts as inactive or inconclusive; further: on the % scale 0 is the no-effect control and ±100 the full control effect; nearly all actives have a fitted effect of over 65% in size
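FLuc 10nM, D-luciferin 10uM, ATP 10uM, Mg acetate 10mM, Tris acetate pH 7.5, Tween/BSA; cpd qHTS; enzyme added last; CCD luminescence.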
3T3 cytotox: Cytotoxic Profiling in NIH 3T3 Cell Line of Diverse Libraries Using Quantitative High-Throughput Screening; NIH 3T3 viability, CellTiter-Glo ATP luminescence, 48-72 h; hit rate 4.3% among 94,000; Potency, µM (top dose mostly 96.7 µM), inactives show top-dose activity change, negative = cytotoxicity, actives largely listed as inhibitors; active means well fitted curve in the direction sought with a large enough effect; inconclusive means small, poorly fitted or top-dose-only effect, or another doubt; inactive means no such curve, though single readings can be large; an effect the other way counts as inactive or inconclusive; further: on the % scale 0 is the no-effect control and ±100 the full control effect; nearly all actives have a fitted effect of over 55% in size
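Cytotoxicity is measured as loss of cellular ATP: NIH 3T3 cells (400/well) are exposed to compound for 48 or 72 hr at 37 °C, then CellTiter-Glo luminescence is imaged after 10 min at room temperature.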
hNpr1 antagonist: Natriuretic polypeptide receptor (hNpr1) antagonism - Primary qHTS; hit rate 1.6% among 76,000; HEK293 hNpr1 GloSensor cGMP, ANP-stimulated luminescence; Potency, µM (top dose mostly 46.3 µM), for inactives: at the highest dose activity change, negative = inhibition, usual class: inhibitors; Atrial natriuretic peptide receptor 1 (Homo sapiens), P16066; further: on the % scale 0 is the no-effect control and ±100 the full control effect; nearly all actives have a fitted effect of over 60% in size
Target sequence (P16066 whole entry, looked up): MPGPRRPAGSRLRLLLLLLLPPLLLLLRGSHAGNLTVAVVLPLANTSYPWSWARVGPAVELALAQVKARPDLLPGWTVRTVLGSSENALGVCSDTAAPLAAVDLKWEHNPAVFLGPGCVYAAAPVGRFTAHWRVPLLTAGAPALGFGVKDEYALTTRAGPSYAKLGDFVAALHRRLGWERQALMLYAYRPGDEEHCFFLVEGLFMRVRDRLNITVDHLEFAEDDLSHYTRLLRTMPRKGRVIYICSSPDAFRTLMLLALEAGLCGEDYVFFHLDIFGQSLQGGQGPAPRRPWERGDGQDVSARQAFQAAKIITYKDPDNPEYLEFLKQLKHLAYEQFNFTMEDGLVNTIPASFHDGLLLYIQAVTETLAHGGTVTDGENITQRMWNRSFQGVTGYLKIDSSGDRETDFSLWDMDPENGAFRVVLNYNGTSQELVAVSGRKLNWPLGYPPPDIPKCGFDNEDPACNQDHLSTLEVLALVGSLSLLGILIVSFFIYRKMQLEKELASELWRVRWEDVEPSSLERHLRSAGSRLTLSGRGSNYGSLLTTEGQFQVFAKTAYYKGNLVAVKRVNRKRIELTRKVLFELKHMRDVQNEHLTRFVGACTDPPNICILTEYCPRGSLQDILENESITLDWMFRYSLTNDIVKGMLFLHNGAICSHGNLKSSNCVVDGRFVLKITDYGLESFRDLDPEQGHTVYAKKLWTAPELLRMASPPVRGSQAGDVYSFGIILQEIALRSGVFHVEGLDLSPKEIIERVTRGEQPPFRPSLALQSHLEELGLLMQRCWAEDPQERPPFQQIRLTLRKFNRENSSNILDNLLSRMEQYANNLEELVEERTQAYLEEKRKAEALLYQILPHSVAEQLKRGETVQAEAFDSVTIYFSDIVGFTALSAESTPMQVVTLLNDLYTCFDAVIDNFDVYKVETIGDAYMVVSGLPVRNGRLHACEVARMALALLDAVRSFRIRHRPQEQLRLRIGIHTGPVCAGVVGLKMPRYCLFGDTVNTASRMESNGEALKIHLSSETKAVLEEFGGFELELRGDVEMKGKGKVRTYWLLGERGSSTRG
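Compound pre-incubated 30 min at room temperature on GloSensor-loaded HEK293 cells stably carrying hNpr1 and the pGS-40F cGMP biosensor. Stimulation uses hNppA at 0.1 nM final; luminescence is taken at baseline and 20 min post-agonist.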
NPR1 antag cnf: Natriuretic polypeptide receptor (hNpr1) antagonism - Confirmation | shares compounds with hNpr1 antagonist | HEK293 hNpr1 cGMP GloSensor luminescence, ANP-stimulated | Potency, µM (top dose mostly 57.6 µM), for inactives: at the top dose activity change, negative = inhibition, hits mostly inhibitors | hit rate 76% among 1,400 | AID 1347044, 2019; further: nearly all actives have a fitted effect of over 70% in size
Npr2 selectivity: Natriuretic polypeptide receptor (hNpr2) antagonism - Subtype selectivity assay. shares compounds with hNpr1 antagonist. HEK293 hNpr2 GloSensor cGMP luminescence, CNP-stimulated. Potency, µM (highest dose often 57.6 µM), without a hit: at the highest dose activity change, negative = inhibition, hits mostly inhibitors. hit rate 67% among 1,400. AID 1347046, 2019; further: nearly all actives have a fitted effect of over 70% in size
FLuc inh counter: Natriuretic polypeptide receptor (hNpr1) antagonism - Confirmation firefly luciferase (FLuc) inhibition counterscreen; hit rate 0.7% among 1,400; shares compounds with hNpr1 antagonist; Potency, µM (top dose mostly 57.6 µM), without a hit: top-dose activity change, negative = inhibition, hits mostly inhibitors; AID 1347047, 2019; purified FLuc enzyme, luminescence, Km substrate; active means well fitted curve in the direction sought with a large enough effect; inconclusive means small, poorly fitted or top-dose-only effect, or another doubt; inactive means no such curve, though single readings can be large; an effect the other way counts as inactive or inconclusive; further: 0% is about no effect
GloSensor ctrl: Natriuretic polypeptide receptor (hNpr1) antagonism - Counterscreen GloSensor control cell line; shares compounds with hNpr1 antagonist; HEK293 GloSensor cGMP, SNP-stimulated, luminescence; AID 1347051, 2019; Potency, µM (highest dose often 57.6 µM), inactives show at the top dose activity change, negative = inhibition, most hits filed as inhibitors; hit rate 69% among 1,400; further: on the % scale 0 is the no-effect control and ±100 the full control effect; nearly all actives have a fitted effect of over 70% in size
An asterisk follows results filed as active; i = inactive; ? = inconclusive; . = no result given; [ ] = remark or other dose. Hits are enriched below; roughly 11% of the tested compounds scored in any of these assays. Unless noted, the call rests on the fitted dose curve. Potency means the concentration at half of the fitted maximal effect.

SMILES	HEK cytotox	FLuc inh	3T3 cytotox	hNpr1 antagonist	NPR1 antag cnf	Npr2 selectivity	FLuc inh counter	GloSensor ctrl
CN1C[C@@H](N)C[C@H]1c1nc(-c2ccc3c(c2)OCO3)no1	?	?	-3%[230 µM]	-5%[70.6 µM]	.	.	.	.
CCC(=O)N1CCc2c(C(=O)Nc3ccc(C)cc3)cccc21	-23%	i	-24%	0%	.	.	.	.
COc1ccccc1CNC[C@H]1O[C@H](Cc2cc(CN(C)C)on2)CC[C@@H]1O	-26%[172 µM]	i	-18%[174 µM]	-3%[70.6 µM]	.	.	.	.
COc1cc(NC(=O)Cn2c(N(C)Cc3ccccc3)nc(C)cc2=O)cc(OC)c1	16µM*	i	?	7.9µM*	11µM*	12µM*	0%	6.9µM*
O=C(NCC1CC1)c1nc2c(o1)CCN(Cc1ccc3c(c1)CCO3)CC2	?	i	?	25µM*	44µM*	?	2%[86.2 µM]	35µM*
COc1ccc(C(=O)NC2CCN(c3cc(-c4ccc(Cl)cc4)[nH]n3)CC2)c(C)c1	?	i	?	?	.	.	.	.
Cc1nn2c(c1-c1cccnc1N1CCOCC1)N(CC1CCOCC1)CCC2	?	i	35µM*	?	?	?	5%[86.2 µM]	?
CCNC(=O)N1CCC2(CC1)CN(c1ccccc1)C2=O	-7%	i	i	8%	.	.	.	.
COc1ccc(C2Cn3nnc(C(=O)N4CCN(C(=O)Cc5ccc(F)cc5)CC4)c3CO2)cc1 (centres undefined)	?	i	-10%	8.9µM*	14µM*	15µM*	0%	14µM*
Cc1oc(C(O)c2ccccc2)nc1C(=O)Nc1ccc2c(c1)CNC2=O (centres undefined)	?	i	-8%[138 µM]	4%[70.6 µM]	.	.	.	.
Cc1csc(NC(=O)c2nc3c(o2)CCN(CCCc2ccccc2)CC3)n1	?	i	?	-7%[70.6 µM]	.	.	.	.
O=C(c1ccccc1)N1CCCC(C(=O)N2CCC(c3nc4ncccc4[nH]3)C2)C1 (centres undefined)	i	.	-3%	.	.	.	.	.
O=C(Cc1c[nH]c2ncc(-c3ccc(Oc4ccccc4)cc3)cc12)N1CCOCC1	56µM*	i	?	10µM*	13µM*	18µM*	?	11µM*
CC(C)Cc1noc(-c2ccc(N3CCCC(C(C)(C)O)C3)nc2)n1 (centres undefined)	?	i	?	-11%	.	.	.	.
CC(C)NC(=O)N1CC2ON=C(C(=O)NCc3cccnc3)C2C1 (centres undefined)	-26%	.	-19%	.	.	.	.	.
COc1cc(-c2onc(C)c2C(=O)N2CCC(Cc3ccc4c(c3)OCO4)CC2)cc(OC)c1OC	?	i	?	-18%	.	.	.	.
O=C(Nc1ccon1)[C@@H]1C[C@@H](c2ccc(F)cc2)N(Cc2ccccc2)C1	32µM*	i	?	16µM*	31µM*	20µM*	2%[86.2 µM]	18µM*
O=C(Nc1cccc(C(F)(F)F)c1)c1nc2c(o1)CCN(Cc1ccccc1F)CC2	63µM*	i	50µM*	?	?	?	-27%[86.2 µM]	?
CC(=O)N[C@H]1CCN(CCC(=O)Nc2ccc(F)c(Cl)c2)C1	2%	i	-15%	3%	.	.	.	.
CN(Cc1cccnc1)c1ccc2ncc(Nc3cccc(C(F)(F)F)c3)n2n1	40µM*	i	?	13µM*	14µM*	16µM*	-3%[86.2 µM]	13µM*
O=C(NCc1ccccc1)c1nc2c(o1)CCN(Cc1c(F)cccc1F)CC2	-28%[172 µM]	i	?	3%[70.6 µM]	.	.	.	.
c1ccc(O[C@H]2COCCN(Cc3cccc4c3OCO4)C2)cc1	?	i	-34%[138 µM]	-8%[70.6 µM]	.	.	.	.
O=C(NCCCc1ccccc1)C1CCN(c2cc(C(F)(F)F)ncn2)CC1	?	i	?	11µM*	22µM*	19µM*	-1%	11µM*
O=C(Cc1ccc(F)cc1)N1CCN(c2cc(-c3ccc(Cl)cc3)[nH]n2)CC1	40µM*	i	?	?	?	?	1%	?
COc1ccc(-c2noc(CC3CCN(C(=O)c4ccccc4OC)CC3)n2)cc1	?	i	?	10µM*	14µM*	14µM*	0%	12µM*
COc1ccc(CNC(=O)N2CCC(Oc3ccc(-c4noc(C5CC5)n4)cc3)C2)cc1 (centres undefined)	?	i	?	18µM*	?	?	?	?
O=S(=O)(c1cccs1)N1CCN(c2ccc3nnc(C4CC4)n3n2)CC1	-29%	.	?	.	.	.	.	.
Cc1ccc(S(=O)(=O)Nc2ccc(C)n(CC(=O)N3CCCCCC3)c2=O)cc1	4%	i	i	-1%	.	.	.	.
COc1ccccc1-c1[nH]nc2ncc(-c3ccc(C)cc3)nc12	?	i	-73%[138 µM]	-16%[70.6 µM]	.	.	.	.
CC(C)CN1C[C@@H](NC(=O)c2cccnc2)C[C@H]1CO	15%	i	3%	3%	.	.	.	.
